PMC7819943, “Rice protein-binding microarrays: a tool to detect cis-acting elements near promoter regions in rice”
In all, about 68,000 sequences were measured (“fluorescence intensity (a.u.)”: median about 9,100, highest 2% from about 16,000 on). This is one part of a sample in which the highest values are shown more often than they occur.

target: OsWRKY34 (Oryza sativa, UniProt Q0JBA9 1-250); experiment: protein-binding microarray (RPBM); PBS, 2% BSA, 51.3 ng/ul salmon testes DNA, 50 uM zinc acetate, 200 nM TF, 25 C, 1 h; high values mean tight binding; conditions: protein: recombinant; tags: N-terminal polyhistidine and DsRed monomer fusion (pET32a); label: CyDye5-dUTP incorporated in the synthesized complementary strand; 3' TTTTT single-stranded linker to array surface; dsDNA, one strand shown
Sequence (Q0JBA9 entry or part of it): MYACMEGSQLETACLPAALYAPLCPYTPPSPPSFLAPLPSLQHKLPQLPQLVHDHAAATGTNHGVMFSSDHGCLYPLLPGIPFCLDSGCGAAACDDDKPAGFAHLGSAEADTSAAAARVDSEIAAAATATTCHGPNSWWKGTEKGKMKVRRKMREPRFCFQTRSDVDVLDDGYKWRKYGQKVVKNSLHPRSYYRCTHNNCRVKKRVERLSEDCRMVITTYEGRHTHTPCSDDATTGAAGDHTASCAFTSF
Method in brief: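 Per-feature fluorescence intensity (arbitrary units), read on an Axon 4000B scanner, is the binding signal. Transcription factors carrying an N-terminal polyhistidine tag and DsRed fusion were expressed in E. coli BL21-CodonPlus and purified on Ni–NTA. A custom Agilent array, made double-stranded by primer extension with Cy5-dUTP and blocked with 2% BSA, was incubated with 200 nM protein in PBS, 2% BSA, salmon testes DNA and 50 µM zinc acetate at 25 °C for 1 h and then washed.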

First: TCCCACCCGCTGCCACCAAAACCCTCCCCGCGCCCGGTCCCGGAGTCACCTAGTGCAG
Second: TCGACAATGTCACTCCATCATATCATGGCCAAAATATAACCGGAGTCACCTAGTGCAG
The binding signal of the first is higher: 10500 fluorescence intensity (a.u.) for the first, 8140 fluorescence intensity (a.u.) for the second.

Compared with “CTCTCCTCTCCGGTCATCTCATATATACGTATCTATATCGCGGAGTCACCTAGTGCAG”, “CGCATATATATCTCTCTTTGCATCTGTACTCATCGAATCTCGGAGTCACCTAGTGCAG” is higher in binding signal: 8520 fluorescence intensity (a.u.) for the first, 8640 fluorescence intensity (a.u.) for the second.

Going from “TCGCGACCTCTCATCTATCGATCTTTGCATACATATATATCGGAGTCACCTAGTGCAG” to “ATCCCCGTGTTCTCCCCACACAAACCTTCGCGCCGCCCATCGGAGTCACCTAGTGCAG”, the binding signal falls from 17800 fluorescence intensity (a.u.) to 9540 fluorescence intensity (a.u.).

Going from “CCTACTTGTTGGCTTCTATCTCCTGTTAATTAATTTCTCACGGAGTCACCTAGTGCAG” to “AATCGTTTTCTTTCTTGTCTTCAAACTTATTTTCCCGTTTCGGAGTCACCTAGTGCAG”, the binding signal rises from 8450 fluorescence intensity (a.u.) to 9600 fluorescence intensity (a.u.).

Compared with “GGAGGGCGGTGGCGAGGGCGGCGGTGGCGCGGATGCTGGACGGAGTCACCTAGTGCAG”, “CAGGTGGACGGCGGTGGTGGTGGTGGTGGTGGCGGCGATGCGGAGTCACCTAGTGCAG” is higher in binding signal: 8960 fluorescence intensity (a.u.) for the first, 17000 fluorescence intensity (a.u.) for the second.

First: AAGGGTGGGCGTGATGGAGTTTGGATGGGCCCTGCGACGGCGGAGTCACCTAGTGCAG
Second: AGGAGGTGGTGGGTGGTGGTGGCTGCGGCTTGGCGCGATGCGGAGTCACCTAGTGCAG
The binding signal of the first is lower: 9160 fluorescence intensity (a.u.) for the first, 9400 fluorescence intensity (a.u.) for the second.

First: GGCGGTGGCGGTGACGGTGGAGGTGGAGGCGGTGTGGCATCGGAGTCACCTAGTGCAG
Second: GAGGAGAGGCGGGGTGAGACGGGACGGGAGGGTGGCGATGCGGAGTCACCTAGTGCAG
The binding signal of the first is lower: 8420 fluorescence intensity (a.u.) for the first, 9530 fluorescence intensity (a.u.) for the second.

Going from “CAGTTTCATCCCTAGGTGGTGGTGGCGGTGCGTGGAGTGACGGAGTCACCTAGTGCAG” to “GTCAGGTGGCGGCGGCGGCGGTGGTGGCGGTGGAGGTGGACGGAGTCACCTAGTGCAG”, the binding signal falls from 16600 fluorescence intensity (a.u.) to 14400 fluorescence intensity (a.u.).

Compared with “AGGTGGAGGTGGAGGTGGAGGAGGGCGGCGGGTGGCGATGCGGAGTCACCTAGTGCAG”, “TCATGATGAATCGGGGTGGTGGAGGTTTGCTTGTTATGGTCGGAGTCACCTAGTGCAG” is lower in binding signal: 16500 fluorescence intensity (a.u.) for the first, 11000 fluorescence intensity (a.u.) for the second.

Going from “AGATTTGACTATCCTGCTGGAATCCGGTAACAATTTTTCACGGAGTCACCTAGTGCAG” to “TTGGTTGGTTGGTTATACAAAGACGCTACGAGTCCGGGAACGGAGTCACCTAGTGCAG”, the binding signal rises from 9560 fluorescence intensity (a.u.) to 12400 fluorescence intensity (a.u.).

Compared with “ACCATAAAGCCAAGTTTCATCCATAATCCTTATTTTTCATCGGAGTCACCTAGTGCAG”, “TGTTATATTTGTATTTGTGCTTTGCTTCTTCTAGGCTTTTCGGAGTCACCTAGTGCAG” is higher in binding signal: 8670 fluorescence intensity (a.u.) for the first, 8740 fluorescence intensity (a.u.) for the second.

Compared with “TCTCTGTCTCACTCTTCCTCTCTCTCACACGCACGGCGAGCGGAGTCACCTAGTGCAG”, “GGCCGGGGAGGGAGGGGCGCCGTCGTCCTGCTGCATCCTGCGGAGTCACCTAGTGCAG” is higher in binding signal: 8380 fluorescence intensity (a.u.) for the first, 20700 fluorescence intensity (a.u.) for the second.

First: CCCCGGAAGGGGCGGGGAGGGGAGGGCGGCAGCGGCGCCGCGGAGTCACCTAGTGCAG
Second: GGGGAGGCGGGGTGGCGGGAGGGAAGGCGGCGGCGGCGCCCGGAGTCACCTAGTGCAG
The binding signal of the first is higher: 18500 fluorescence intensity (a.u.) for the first, 12700 fluorescence intensity (a.u.) for the second.

First: CACTCCGCTGCCGCCCGCCGGAAGGGGAGGGGAGGAGGGGCGGAGTCACCTAGTGCAG
Second: GGTGGAGGCGGGCGCGGTGGAGGCGGGGAGGAAGGGGAGCCGGAGTCACCTAGTGCAG
The binding signal of the first is lower: 11700 fluorescence intensity (a.u.) for the first, 15100 fluorescence intensity (a.u.) for the second.

Compared with “GGGGCGCCGGGAAGGAGGGCGCTGTGTGGGAGGGAGGGAGCGGAGTCACCTAGTGCAG”, “AGGGCGCCGTCGTTCGTCATGCTGCTTCCGCCGCATCCTGCGGAGTCACCTAGTGCAG” is lower in binding signal: 17100 fluorescence intensity (a.u.) for the first, 9240 fluorescence intensity (a.u.) for the second.

Going from “GGGGCGCCGCCGTTCGTCCTGCTGCTTCCGCCGCATCCTGCGGAGTCACCTAGTGCAG” to “GGAGGGGCGGTGGCCGCCGGCGGCCCGCGCGGCGGGAGCGCGGAGTCACCTAGTGCAG”, the binding signal falls from 9650 fluorescence intensity (a.u.) to 9240 fluorescence intensity (a.u.).

Going from “GCCGTCCGCCGTGAGCCGGTGCTGTCCACGACGTCGTCTTCGGAGTCACCTAGTGCAG” to “TTACTCCTGGACCAGCATTGCTACAACTATCATTTTCTCCCGGAGTCACCTAGTGCAG”, the binding signal rises from 9640 fluorescence intensity (a.u.) to 9840 fluorescence intensity (a.u.).

Compared with “GGTTTTAAAGGGGTTCCATACACGTATGATAATAAGAGACCGGAGTCACCTAGTGCAG”, “GTCCAGGTTGGTTTTCATGGGTCGAGTGGCATCAGATGGGCGGAGTCACCTAGTGCAG” is higher in binding signal: 8180 fluorescence intensity (a.u.) for the first, 10100 fluorescence intensity (a.u.) for the second.

Compared with “TTCTTGATCTTTCTGGTTTCTACTGGTTGATTGTACACTTCGGAGTCACCTAGTGCAG”, “TTTTTTCTGTTTGTCCTCCATATATGTCAGCTCTAAAAATCGGAGTCACCTAGTGCAG” is higher in binding signal: 8500 fluorescence intensity (a.u.) for the first, 9300 fluorescence intensity (a.u.) for the second.

First: GCCCTTAACGCGATCATGTAACAATGTATCTAAGCCTATACGGAGTCACCTAGTGCAG
Second: ATCCGTTGCCCTCGCTCCTATAACTGCGTTGACATGTCGCCGGAGTCACCTAGTGCAG
The binding signal of the first is lower: 8200 fluorescence intensity (a.u.) for the first, 9550 fluorescence intensity (a.u.) for the second.

Going from “AGGGAGGGAGGGAGGAGGAAGGAGGACTGACATGTGGGCCCGGAGTCACCTAGTGCAG” to “TTCCTAGTACTATCTGCGTTGCGTTGACTGACATGTGGGCCGGAGTCACCTAGTGCAG”, the binding signal rises from 9250 fluorescence intensity (a.u.) to 17000 fluorescence intensity (a.u.).

First: ACCTGACGGCCCAACCAGGCGACCGCTCTCTCCGTTTTCCCGGAGTCACCTAGTGCAG
Second: ACCCAATCTCAATTTGCCCTGTTGCCAACCCTAGTGATGACGGAGTCACCTAGTGCAG
The binding signal of the first is lower: 8070 fluorescence intensity (a.u.) for the first, 8520 fluorescence intensity (a.u.) for the second.

Going from “TTCTTTCCGTTGTGCTTGCTGCTTTTCTCTACTACCTTTTCGGAGTCACCTAGTGCAG” to “ACTCCCTCCGTTTCACAATGTAAGTCATTCTAGCATTTCCCGGAGTCACCTAGTGCAG”, the binding signal falls from 9900 fluorescence intensity (a.u.) to 9500 fluorescence intensity (a.u.).

First: TGATTTATGAATTATGATTACTAATACTGTTTTTTGTCCTCGGAGTCACCTAGTGCAG
Second: CTTTTTAGCATATGTTTGACCGTTTGTCTTATTTAAAATACGGAGTCACCTAGTGCAG
The binding signal of the first is lower: 8780 fluorescence intensity (a.u.) for the first, 9700 fluorescence intensity (a.u.) for the second.

First: ATTTGTTTCTAAATATTTGACACCGTTGACTTTTTAGCACCGGAGTCACCTAGTGCAG
Second: GTACTCCCTCCGTTTCGAAATATTTAACACCGTTGACTTTCGGAGTCACCTAGTGCAG
The binding signal of the first is higher: 24100 fluorescence intensity (a.u.) for the first, 17400 fluorescence intensity (a.u.) for the second.

First: CCTCCGTTTCTATATATTTAATATTGTTGACTTTTTAGCACGGAGTCACCTAGTGCAG
Second: TACCGAACCTTTGGCATATTGACCCTTTTGGCCTTTTATACGGAGTCACCTAGTGCAG
The binding signal of the first is lower: 12000 fluorescence intensity (a.u.) for the first, 12200 fluorescence intensity (a.u.) for the second.

First: GAAATATTTGACACCGTTGACTTTTTAGCATATGTTTGACCGGAGTCACCTAGTGCAG
Second: TTGGTTGATTTTGATTGCTTTGCTCCTTTTCTGACTTGCTCGGAGTCACCTAGTGCAG
The binding signal of the first is higher: 30700 fluorescence intensity (a.u.) for the first, 9410 fluorescence intensity (a.u.) for the second.

Going from “TTGACACCGTTAACTTTTTAGCATATGTTTGACCGTTCATCGGAGTCACCTAGTGCAG” to “CTCTGTTTCTAAATATTTGACACCATTGACTTTTTAGCATCGGAGTCACCTAGTGCAG”, the binding signal rises from 9610 fluorescence intensity (a.u.) to 10900 fluorescence intensity (a.u.).

Going from “ACATATTGGTTGACTTTTTGCCGGGTCCACCGATTGGCACCGGAGTCACCTAGTGCAG” to “AATACTCCCTCCGTTTCGAAATATTTGACGCCGTTGACTTCGGAGTCACCTAGTGCAG”, the binding signal falls from 17700 fluorescence intensity (a.u.) to 12400 fluorescence intensity (a.u.).
